Our source for the z-score and composite z-score values is PubChem BioAssay.

Active and inactive are the calls of the source.

A short description of assay [1]: E. coli DRC41 culture turbidity changes, primary screen, E. coli filamentation inducer project, strain DRC41, OD650, 48 h (AID 1152).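 Further: E. coli MC1000 strain DRC41 lacking acrAB efflux pump and sulA.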 The following applies: E. coli DRC41 (acrAB sulA), higher = more signal, called active from +8 up or from −8 down.
Assay [2] can be described thus: small-molecule binders of probe aLefty1, primary screen, biochemical, small-molecule microarray, 635/667 nm fluorescence (AID 1153).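 Further: score merges spot fluorescence with signal-to-noise ratio from the scanned slide images.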 The following applies: higher = more signal.
Assay [3] in a line: PSAC antagonists in infected red cells, primary screen, cell-based, P. falciparum Indochina, OD700, 1 h (AID 1154). To be noted: P. falciparum Indochina infected RBC osmotic lysis, higher = more signal, called active from +8 up or from −8 down.
Assay [4] in a line: PSAC antagonists in infected red cells, primary screen, cell-based, P. falciparum Indochina, OD700, 2 h (AID 1155).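 Further: lysis reports solute entry through the parasite surface anion channel PSAC; channel blockers reduce lysis of infected cells.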 To be noted: P. falciparum Indochina infected erythrocytes, osmotic lysis OD700; higher = more signal, called active from +8 up or from −8 down.
Assay [5] can be described thus: osmotic lysis modulators in infected erythrocytes, primary screen, PSAC antagonist project, cell-based, P. falciparum Indochina, OD700, 3 h (AID 1156). The following applies: higher = more signal, called active from +8 up or from −8 down.
Assay [6] is described as follows: PSAC antagonists in infected red cells, primary screen, cell-based, P. falciparum Indochina, OD700, 18 h (AID 1157). The following applies: P. falciparum Indochina infected erythrocytes, osmotic lysis OD700, 18 h; higher = more signal, called active from +8 up or from −8 down.
Assay [7] in a line: modulators of S6 phosphorylation in cells, primary screen, cell-based, A549, cytoblot, luminescence, serum-stimulated (AID 1158).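 Further: serum-stimulated A549 lung adenocarcinoma cells; signal is phosphorylated S6 detected by cytoblot immunostaining with HRP secondary.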 To be noted: A549 phospho-S6 cytoblot, 5 h, higher = more signal.
Assay [8] has as its target NADPH oxidase 2 (Homo sapiens) (UniProt P04839). Kind of assay: NOX2-dependent H2O2 signal modulators, primary screen, NOX inhibitor project, cell-based, HEK293-NOX2, PMA-stimulated, Amplex Red fluorescence (AID 1159). Further: test concentration not given here. To be noted: 45 min, higher = more signal, called active from +8 up or from −8 down.
The target of assay [9] is NADPH oxidase 4 (Homo sapiens) (UniProt Q9NPH5). The assay is described as follows: NOX4-dependent H2O2 signal modulators, primary screen, NOX inhibitor project, cell-based, HEK293-NOX4, tetracycline-induced, Amplex Red fluorescence (AID 1160). The following applies: 45 min, higher = more signal, called active from +8 up or from −8 down.
The target in assay [10] is NADPH oxidase 5 (Homo sapiens) (UniProt Q96PH1). Kind of assay: NOX5-dependent H2O2 signal modulators, primary screen, NOX inhibitor project, cell-based, HEK293-NOX5, Amplex Red fluorescence (AID 1161). The following applies: HEK293-NOX5, ionomycin, 45 min, higher = more signal.
A short description of assay [11]: A549 cell viability effects, profiling panel, calcein-AM fluorescence, 48 h, basal (AID 1162). Further: test concentration not given here. The following applies: higher = more signal.
The nature of assay [12]: adipocyte viability effects, profiling panel, cell-based, 3T3-L1 adipocytes, calcein-AM fluorescence, 48 h, basal (AID 1163). Further: test concentration not given here. To be noted: 3T3-L1 adipocytes viability, higher = more signal.
The nature of assay [13]: HepG2 cell viability effects, profiling panel, calcein-AM fluorescence, 48 h, basal (AID 1164). Further: test concentration not given here. To be noted: higher = more signal.
Assay [14] is described as follows: MM1S cell viability effects, profiling panel, calcein-AM fluorescence, 48 h, basal (AID 1165).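 Further: viability of MM1S multiple myeloma cells under basal unstimulated conditions; test concentration not given here.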 The following applies: higher = more signal.
Assay [15] in a line: basal RPMI8226 viability, no added stimulus, profiling panel, cell-based, calcein-AM fluorescence, 48 h, PK04 Diversity Set (AID 1166).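 Further: cells grown under basal conditions without added stimulus; test concentration not given here.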 To be noted: RPMI8226 myeloma viability, higher = more signal.
The nature of assay [16]: basal HepG2 mitochondrial membrane potential changes, profiling panel, cell-based, JC-1 fluorescence, 24 h, 100 nL compound (AID 1167). Further: test concentration not given here. The following applies: higher = more signal.
A short description of assay [17]: basal 3T3-L1 adipocyte mitochondrial potential changes, profiling panel, cell-based, JC-1 fluorescence, 3T3-L1 adipocytes, 24 h, 100 nL compound (AID 1168). Further: test concentration not given here. To be noted: JC-1 mitochondrial fluorescence, higher = more signal, called active from +8 up or from −8 down.
Assay [18] can be described thus: basal RPMI8226 mitochondrial membrane potential changes, profiling panel, cell-based, JC-1 fluorescence, 24 h, 100 nL compound (AID 1169). Further: test concentration not given here. The following applies: RPMI8226 myeloma, JC-1 mitochondrial potential fluorescence, higher = more signal.
Assay [19] can be described thus: basal MM1S mitochondrial membrane potential changes, profiling panel, cell-based, JC-1 fluorescence, 24 h, 100 nL compound (AID 1170). Further: test concentration not given here. To be noted: higher = more signal.
Assay [20] is described as follows: A549 lung cancer cell viability effects, profiling panel, resazurin fluorescence, 24 h, PK04 Diversity Set (AID 1171). Further: test concentration not given here. To be noted: higher = more signal, called active from +8 up or from −8 down.

NADPH oxidase 4 (Homo sapiens), sequence (Q9NPH5 whole entry, looked up): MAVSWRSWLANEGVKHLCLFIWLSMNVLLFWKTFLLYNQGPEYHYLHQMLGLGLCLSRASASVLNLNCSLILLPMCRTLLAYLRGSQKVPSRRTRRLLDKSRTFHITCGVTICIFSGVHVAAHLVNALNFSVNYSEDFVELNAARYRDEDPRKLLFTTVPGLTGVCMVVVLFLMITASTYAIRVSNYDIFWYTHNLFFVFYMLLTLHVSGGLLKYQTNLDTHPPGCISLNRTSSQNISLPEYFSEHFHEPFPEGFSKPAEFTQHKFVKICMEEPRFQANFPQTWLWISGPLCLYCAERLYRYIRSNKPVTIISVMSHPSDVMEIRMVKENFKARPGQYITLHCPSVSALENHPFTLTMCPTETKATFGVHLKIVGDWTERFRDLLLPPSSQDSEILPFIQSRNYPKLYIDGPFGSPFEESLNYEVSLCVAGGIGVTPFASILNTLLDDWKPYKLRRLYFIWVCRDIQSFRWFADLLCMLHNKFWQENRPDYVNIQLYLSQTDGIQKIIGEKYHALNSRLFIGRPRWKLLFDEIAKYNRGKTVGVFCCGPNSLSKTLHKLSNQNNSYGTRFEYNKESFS
NADPH oxidase 5 (Homo sapiens), sequence (Q96PH1 whole entry, looked up): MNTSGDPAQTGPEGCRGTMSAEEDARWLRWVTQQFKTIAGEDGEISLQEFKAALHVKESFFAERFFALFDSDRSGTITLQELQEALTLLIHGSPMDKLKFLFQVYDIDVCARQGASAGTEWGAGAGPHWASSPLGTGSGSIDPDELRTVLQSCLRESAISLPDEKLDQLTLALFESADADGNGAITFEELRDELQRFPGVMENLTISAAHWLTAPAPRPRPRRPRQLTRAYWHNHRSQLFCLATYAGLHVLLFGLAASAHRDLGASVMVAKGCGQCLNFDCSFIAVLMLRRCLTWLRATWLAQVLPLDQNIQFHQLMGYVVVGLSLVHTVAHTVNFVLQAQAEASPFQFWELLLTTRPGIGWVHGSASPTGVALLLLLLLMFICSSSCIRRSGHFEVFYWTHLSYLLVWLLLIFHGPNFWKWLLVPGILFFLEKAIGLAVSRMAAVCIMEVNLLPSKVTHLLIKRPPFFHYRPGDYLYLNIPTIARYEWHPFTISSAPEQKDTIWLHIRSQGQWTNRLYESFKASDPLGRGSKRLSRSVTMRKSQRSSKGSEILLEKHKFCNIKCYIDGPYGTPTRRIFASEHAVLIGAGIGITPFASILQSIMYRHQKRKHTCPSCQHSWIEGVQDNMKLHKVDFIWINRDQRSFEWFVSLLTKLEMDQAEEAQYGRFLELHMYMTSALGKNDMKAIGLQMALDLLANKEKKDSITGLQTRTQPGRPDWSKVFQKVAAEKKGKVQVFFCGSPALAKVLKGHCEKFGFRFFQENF
NADPH oxidase 2 (Homo sapiens), sequence (P04839 whole entry, looked up): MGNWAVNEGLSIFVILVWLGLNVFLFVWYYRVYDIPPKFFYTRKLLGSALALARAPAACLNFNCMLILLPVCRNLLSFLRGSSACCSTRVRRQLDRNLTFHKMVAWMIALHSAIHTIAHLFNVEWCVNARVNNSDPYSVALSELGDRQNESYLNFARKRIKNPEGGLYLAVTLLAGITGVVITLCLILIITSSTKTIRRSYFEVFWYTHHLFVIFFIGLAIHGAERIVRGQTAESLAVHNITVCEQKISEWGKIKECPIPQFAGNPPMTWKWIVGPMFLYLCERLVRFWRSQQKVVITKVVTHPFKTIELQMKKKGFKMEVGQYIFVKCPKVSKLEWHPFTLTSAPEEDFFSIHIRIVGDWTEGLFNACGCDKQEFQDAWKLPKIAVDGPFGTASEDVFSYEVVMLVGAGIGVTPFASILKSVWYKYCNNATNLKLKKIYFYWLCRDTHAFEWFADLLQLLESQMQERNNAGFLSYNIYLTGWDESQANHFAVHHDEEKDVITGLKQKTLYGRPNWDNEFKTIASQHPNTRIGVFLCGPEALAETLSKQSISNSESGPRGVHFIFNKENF

On to `O=C1c2ccccc2[C@@]2(Cc3ccccc3N(CC(F)(F)F)C2=O)[C@H](c2ccc(CO)cc2)N1Cc1ccccc1Cl`, for which the z-score was 0.606 (inactive) in assay [1]; 0.902 (inactive) in assay [3]; 0.638 (inactive) in assay [4]; 0.955 (inactive) in assay [5]; 0.5 (inactive) in [6]; 0.258 in assay [7]. In addition, the z-score in assay [8] was 0.0997 (inactive); in assay [9], -0.991 (inactive); in [10], -0.826; in assay [11] it was 0.609; in assay [12], 0.889; in [13], -0.0395. In addition, the z-score was -0.354 in [14]; -0.936 in assay [15]; -0.0535 in [16]; -0.483 (inactive) in assay [17]; -0.131 in assay [18]; 0.165 in assay [19]. Further, the z-score in assay [20] was -0.142 (inactive). For the same molecule, the composite z-score in assay [2] is -0.677.

In the case of `CCCCCN1CC=CC23O[C@@H]4/C=C\CCCOC(=O)C4[C@H]2C(=O)N(CCCO)[C@@H]3C1=O` (stereo not given in full), the z-score in [1] is 2.27 (inactive); in assay [3], 1.33 (inactive); in assay [4] it was 0.212 (inactive); in [5], -1.43 (inactive); in assay [6], -0.678 (inactive); in assay [7] it was 0.696. Also, the z-score in assay [8] was 1.46 (inactive); in assay [9] it was 0.42 (inactive); in [10] it was 2.13; in assay [11] it was -0.335; in [12] it was 1.65; in assay [13], -0.495. Also, the z-score was 0.759 in [14]; 0.424 in assay [15]; -0.472 in [16]; -0.0755 (inactive) in assay [17]; 0.362 in [18]; 0.286 in assay [19]. The z-score in assay [20] was 0.937 (inactive). The composite z-score in assay [2] was -0.353.

On to `COCC(=C=CC[C@H](O)c1ccccc1OCCO)C[C@H](O)c1cc(Cl)cc(Cl)c1O`, for which the z-score in assay [1] is -0.381 (inactive); in assay [3] it was 7.9 (inactive); in assay [4], 8.65 (active); in [5], -9.18 (active); in assay [6], 3.52 (inactive); in assay [7], -0.539. Also, the z-score in [8] was -5.19 (inactive); in assay [9], -2.45 (inactive); in assay [10], -3.1; in [11], -2.79; in assay [12], -4.68; in [13] it was -2.64. The z-score is -2.93 in assay [14]; -3.02 in [15]; -0.775 in assay [16]; 1.66 (inactive) in [17]; -0.57 in assay [18]; -1.88 in assay [19]. Moreover, the z-score in [20] is -3.06 (inactive). In assay [2], this molecule showed a composite z-score of 0.233.

As for `CCN(CC)c1ccc(N2CC=CC34O[C@@H]5/C=C\CCCOC(=O)C5[C@H]3C(=O)N(CCO)[C@@H]4C2=O)cc1` (stereo not given in full), the z-score in assay [1] is -0.0626 (inactive); in assay [3], 0.897 (inactive); in assay [4], 0.175 (inactive); in assay [5], 0.227 (inactive); in assay [6] it was 0.041 (inactive); in [7] it was -0.155. Besides, the z-score in assay [8] was -0.401 (inactive); in [9], -0.72 (inactive); in assay [10], 0.733; in [11] it was 1.05; in [12], 0.327; in assay [13], 0.0797. The z-score in assay [14] was 0.727; in assay [15], -0.509; in [16] it was -0.451; in assay [17], -0.381 (inactive); in assay [18] it was -0.814; in assay [19], -0.245. Also, the z-score in assay [20] is -1.8 (inactive). In addition, the composite z-score in assay [2] amounted to 0.0999.

For the molecule `CN(C)CCCC[C@@H]1NC(=O)[C@H]2C[C@@H](C(=O)NCCCCCNC(=O)CS)[C@@H](c3cccc(OCCO)c3)N2C1=O`, the z-score in assay [1] is -0.728 (inactive); in assay [3] it was 2.9 (inactive); in assay [4], 0.55 (inactive); in assay [5], -0.744 (inactive); in assay [6], 0.203 (inactive); in assay [7], -0.534. Also, the z-score is 1.76 (inactive) in assay [8]; 0.749 (inactive) in assay [9]; 1.13 in [10]; 0.33 in assay [11]; -0.0603 in assay [12]; 0.0814 in assay [13]. For the same molecule, the z-score in assay [14] is -0.649; in assay [15], -0.0199; in assay [16], -0.246; in [17], -0.034 (inactive); in assay [18], 0.0925; in assay [19] it was 0.0356. The z-score in [20] was -0.0288 (inactive). For the same molecule, the composite z-score in [2] is -0.0601.
